# Data: PubChem BioAssay (NCATS)
# Inconclusive results are not listed. Where a call stands in place of a potency, no number is given. Calls of active or inactive are those of the source. Calls follow the shape of the dose curve; as a rule, active = well fitted inhibition curve with a large enough effect; inconclusive = small, poorly fitted or top-dose-only effect; inactive = flat fitted curve, though single readings scatter.
# Molecular target: Voltage-gated inwardly rectifying potassium channel KCNH2 (Homo sapiens) (UniProt Q12809)
# Sequence (Q12809 whole entry, looked up): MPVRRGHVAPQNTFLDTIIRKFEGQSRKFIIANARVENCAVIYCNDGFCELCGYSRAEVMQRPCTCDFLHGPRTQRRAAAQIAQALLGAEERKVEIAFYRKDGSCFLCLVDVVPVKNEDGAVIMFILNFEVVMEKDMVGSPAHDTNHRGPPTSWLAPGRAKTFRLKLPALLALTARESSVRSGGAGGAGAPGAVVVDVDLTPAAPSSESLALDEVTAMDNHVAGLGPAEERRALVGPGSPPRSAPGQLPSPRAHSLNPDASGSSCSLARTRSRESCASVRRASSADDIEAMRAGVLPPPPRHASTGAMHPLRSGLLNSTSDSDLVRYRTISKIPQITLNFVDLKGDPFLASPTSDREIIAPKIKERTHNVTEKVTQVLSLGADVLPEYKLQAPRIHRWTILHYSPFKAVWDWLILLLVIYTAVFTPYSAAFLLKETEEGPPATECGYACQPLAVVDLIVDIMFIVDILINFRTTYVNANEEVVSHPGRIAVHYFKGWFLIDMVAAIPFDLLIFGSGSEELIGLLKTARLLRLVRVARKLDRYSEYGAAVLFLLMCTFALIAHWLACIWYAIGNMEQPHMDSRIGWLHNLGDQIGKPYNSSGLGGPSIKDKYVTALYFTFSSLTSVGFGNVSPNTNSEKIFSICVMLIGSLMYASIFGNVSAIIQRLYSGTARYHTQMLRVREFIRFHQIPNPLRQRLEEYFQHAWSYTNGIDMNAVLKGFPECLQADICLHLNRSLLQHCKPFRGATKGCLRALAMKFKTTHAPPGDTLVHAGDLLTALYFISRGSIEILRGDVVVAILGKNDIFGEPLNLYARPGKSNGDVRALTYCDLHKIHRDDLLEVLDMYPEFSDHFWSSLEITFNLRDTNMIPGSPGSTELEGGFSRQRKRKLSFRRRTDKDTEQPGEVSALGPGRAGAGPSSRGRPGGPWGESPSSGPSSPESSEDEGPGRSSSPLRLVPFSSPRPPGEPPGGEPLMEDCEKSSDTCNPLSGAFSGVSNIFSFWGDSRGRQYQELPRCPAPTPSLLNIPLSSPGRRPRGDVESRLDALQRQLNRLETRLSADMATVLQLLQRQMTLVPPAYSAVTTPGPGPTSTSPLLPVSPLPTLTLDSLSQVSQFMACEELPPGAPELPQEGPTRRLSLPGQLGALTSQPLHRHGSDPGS
# Experiment: qHTS Assay for Small Molecule Inhibitors of the Human hERG Channel Activity (AID 588834);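 also: top concentration of the series differs between compounds; lower thallium flux fluorescence means stronger hERG block; nearly all actives have a fitted effect of over 50% in size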
# Conditions: U2OS BacMam hERG, FluxOR thallium flux fluorescence; series mostly up to 46.1 µM
# Procedure, shortened: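 Concentration-response qHTS measuring drop in thallium-sensitive dye signal. U2OS cells carrying BacMam hERG; compound exposure ~10 min, then stimulation buffer and 2 min read at 1 sec intervals.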
row,Compound,Potency
1,O=C(NCC(O)CO)c1c(I)c(C(=O)NCC(O)CO)c(I)c(N(CCO)C(=O)CO)c1I (configuration not stated),inactive
2,CCOC(=O)[C@H](CCc1ccccc1)N[C@@H](C)C(=O)N1Cc2cc(OC)c(OC)cc2C[C@H]1C(=O)O,inactive
3,C[n+]1ccccc1/C=N/O,inactive
4,CN[C@@H]1[C@H](O)[C@H](NC)[C@H]2O[C@@]3(O)C(=O)C[C@@H](C)O[C@H]3O[C@@H]2[C@H]1O,inactive
5,OCCN1C[C@H](O)[C@@H](O)[C@H](O)[C@H]1CO,inactive
6,CC(=O)[C@@]1(O)CC[C@H]2[C@@H]3C[C@H](C)C4=CC(=O)C=C[C@]4(C)[C@@]3(F)[C@@H](O)C[C@@]21C,inactive
7,CN[C@@H]1[C@@H](O)[C@@H](O[C@@H]2[C@H](O)[C@H](O[C@H]3OC(CN)=CC[C@H]3N)[C@@H](N)C[C@H]2N)OCC1(C)O (some centres not stated),inactive
8,O=C(/C=C/c1ccc(O)c(O)c1)O[C@@H]1C[C@@](OC(=O)/C=C/c2ccc(O)c(O)c2)(C(=O)O)C[C@@H](O)[C@@H]1O,inactive
9,COCC(=O)Nc1c(I)c(C(=O)NCC(O)CO)c(I)c(C(=O)N(C)CC(O)CO)c1I (configuration not stated),inactive
10,CCCNC(C)C(=O)Nc1c(C)csc1C(=O)OC (configuration not stated),inactive
11,CN1CC(=O)NC1=N,inactive
12,CCN[C@H]1CN(CCCOC)S(=O)(=O)c2sc(S(N)(=O)=O)cc21,inactive
13,O=C(O)C(S)C(S)C(=O)O (configuration not stated),inactive
14,NS(=O)(=O)c1cc(C2(O)NC(=O)c3ccccc32)ccc1Cl (configuration not stated),inactive
15,CC(=O)N1C[C@H](O)C[C@H]1C(=O)O,inactive
16,NC(=O)N[C@@H](CCC(=O)O)C(=O)O,inactive
17,C[C@]1(Cn2ccnn2)[C@H](C(=O)O)N2C(=O)C[C@H]2S1(=O)=O,inactive
18,COC(=O)N/N=C/c1c[n+]([O-])c2ccccc2[n+]1[O-],inactive
19,CC1(C)S[C@@H]2[C@H](NC(=O)C(C(=O)O)c3ccccc3)C(=O)N2[C@H]1C(=O)O (some centres not stated),inactive

row,Compound,Potency
1,CC(=O)N(CC(O)CN(C(C)=O)c1c(I)c(C(=O)NCC(O)CO)c(I)c(C(=O)NCC(O)CO)c1I)c1c(I)c(C(=O)NCC(O)CO)c(I)c(C(=O)NCC(O)CO)c1I (configuration not stated),inactive
2,CC1(c2ccccc2)OC(C(=O)O)=CC1=O (configuration not stated),inactive
3,C[N+]1(C)CCCC(OC(=O)C(O)(c2ccccc2)c2ccccc2)C1 (configuration not stated),inactive
4,C/C=C/C(=O)N(CC)c1ccccc1C,inactive
5,CO[C@@]1(NC(=O)C(C(=O)O)c2ccc(O)cc2)C(=O)N2C(C(=O)O)=C(CSc3nnnn3C)CO[C@@H]21 (some centres not stated),inactive
6,CC(=O)N[C@H]1[C@H]([C@H](O)[C@H](O)CO)OC(C(=O)O)=C[C@@H]1N=C(N)N,inactive
7,CC[C@H](C)[C@H](N)C(=O)O,inactive
8,CN1C(=O)CC(c2ccccc2)C1=O (configuration not stated),inactive
9,C/C=C1\[C@H]2C=C(C)C[C@]1(N)c1ccc(=O)[nH]c1C2,inactive
10,Cc1ccc2c(c1)c1c3n2CCNC3CCC1 (configuration not stated),inactive
11,CCCCCOC(=O)Nc1nc(=O)n([C@@H]2O[C@H](C)[C@@H](O)[C@H]2O)cc1F,inactive
12,CC(=O)OCC(=O)[C@@]1(O)CC[C@H]2[C@@H]3CCC4=CC(=O)C=C[C@]4(C)[C@@]3(F)[C@@H](O)C[C@@]21C,inactive
13,CCOc1ccccc1O[C@H](c1ccccc1)[C@H]1CNCCO1,inactive
14,CC1(C)[C@@H](OC(=O)CCC(=O)O)CC[C@]2(C)[C@H]3C(=O)C=C4[C@@H]5C[C@@](C)(C(=O)O)CC[C@]5(C)CC[C@@]4(C)[C@]3(C)CC[C@@H]12,inactive
15,CCOC(=O)OC(C)OC(=O)[C@@H]1N2C(=O)[C@@H](NC(=O)[C@H](N)c3ccccc3)[C@H]2SC1(C)C (some centres not stated),inactive
16,C=CCN1C[C@H](C(=O)N(CCCN(C)C)C(=O)NCC)C[C@@H]2c3cccc4[nH]cc(c34)C[C@H]21,inactive
17,O=c1[nH]c(=O)n([C@H]2C[C@H](O)[C@@H](CO)O2)cc1I,inactive
18,CC1(C)S[C@@H]2[C@H](N=CN3CCCCCC3)C(=O)N2[C@H]1C(=O)O,inactive
